# This is a sample that favours compounds with a hit; in the whole collection about 32% have one here.
# CYP2C9 activ = CYP2C9 (human) activation; activation factor at 5 µM; hit rate 1.4% among 96,000; recombinant CYP2C9, luciferin-H conversion, luminescence; active compounds read high; factor 1 = untreated enzyme, 0 = blocked;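 active = activation factor of 2 or more for CYP2C9 at a 5 µM dose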;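 also: 0 = sulfaphenazole-blocked wells and 1 = vehicle-only wells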
# Target sequence (P11712 whole entry, looked up): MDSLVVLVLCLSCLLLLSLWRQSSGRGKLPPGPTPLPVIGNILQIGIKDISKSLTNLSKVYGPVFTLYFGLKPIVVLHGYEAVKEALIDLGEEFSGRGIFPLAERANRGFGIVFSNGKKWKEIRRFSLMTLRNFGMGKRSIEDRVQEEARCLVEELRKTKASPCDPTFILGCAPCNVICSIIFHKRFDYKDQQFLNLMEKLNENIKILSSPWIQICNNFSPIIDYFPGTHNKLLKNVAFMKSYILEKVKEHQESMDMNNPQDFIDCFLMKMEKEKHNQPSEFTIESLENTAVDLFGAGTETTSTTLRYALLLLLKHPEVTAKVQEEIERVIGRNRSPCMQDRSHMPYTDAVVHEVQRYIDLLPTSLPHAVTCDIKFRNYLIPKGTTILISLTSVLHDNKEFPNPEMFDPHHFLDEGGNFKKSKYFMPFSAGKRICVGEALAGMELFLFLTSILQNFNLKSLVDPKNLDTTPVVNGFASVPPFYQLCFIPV
# PostGolgi yeast = growth inhibition of a yeast mutant, post-Golgi transport screen | post-Golgi transport phenotypic cell assay | inhibition, % at 10 µM | hit rate 0.9% among 98,000;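 also: yeast cells grown in 1536-well plates; yeast grown about 18 h at 30C before absorbance read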
# CYP2C19 activ = activators of human cytochrome P450 2C19; 96,000 tested, under 10 active; activation factor at 5 µM; recombinant CYP2C19, luciferin-H EGE luminescence; active compounds read high; 0 = fully inhibited enzyme, 1 = untreated enzyme;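 active = activation factor of at least 2 at 5 µM in the primary screen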;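 also: 0 = wells with 2.5 mM tranylcypromine and 1 = vehicle-only wells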
# CYP2C9 inhib = inhibitors of human CYP2C9. P11712. CYP2C9 Supersomes, luciferin-H conversion, luminescence. inhibition, % at 5 µM. hit rate 20% among 96,000;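 active = blocking of liver enzyme CYP2C9 beyond about 50% at 5 µM, limit read from the data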
# PostGolgi ctrl = growth of the yeast control strain, post-Golgi counter-screen | efflux-deficient yeast background strain, growth absorbance A615, 16 h | inhibition, % at 10 µM | hit rate 5% among 98,000
# CYP2C19 inhib = human CYP2C19 inhibition | hit rate 21% among 96,000 | CYP2C19 Supersomes, luciferin-H EGE luminescence, 30 min | AID 778 | P33261 | inhibition, % at 5 µM;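 active = CYP2C19 inhibition above a set limit at 5 µM in the primary screen, cut at about 50% in these data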;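 also: plate controls were negative control wells for no effect and 2.5 mM tranylcypromine positive control for full effect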
# * = called active by the depositor; . = not tested or not shown. Rule as the data show it, unless noted: active = inhibition above about 30%; inactive = the rest.
SMILES,CYP2C9 activ,PostGolgi yeast,CYP2C19 activ,CYP2C9 inhib,PostGolgi ctrl,CYP2C19 inhib
O=C1CCCCCN1CP(=O)(O)CN1CCOCC1,1,.,1,1.9,.,1.7
CC(C)CN(CC(C)C)c1nc(N)c(C#N)c(CC#N)c1C#N,0.1,6.0,0.3,85.6*,21.7,69.1*
Cc1cc(C(=O)OCC(=O)Nc2ncc(C(F)(F)F)cc2Cl)c(C)o1,0.9,0.3,1,9.7,3.8,3.5
CCc1ccc(NC(=O)Nc2ccc3c(c2)N(C)C(=O)CS3)cc1,0.7,-5.8,0.9,31.8,1.8,8.1
CC1(C)Cc2c(cnn2-c2ccccc2)-c2c1c1ccccc1n2CC(O)CBr (stereo unspecified),0.5,23.1,0.5,54.8*,43.8*,52.6*
Cc1cc(NS(=O)(=O)c2ccc(NC(=O)NC3CCCCC3)cc2)no1,1.1,0.6,1.1,-5.2,15.9,-10.5
O=[N+]([O-])/C=C/c1c(OCc2ccccc2)ccc2ccccc12,0.5,104.6*,0.9,48.0,99.2*,5.4
Cc1ccccc1NC(=O)CSc1nc(N)c(C#N)c(-c2cccs2)c1C#N,0.5,-7.1,0.4,52.6*,-0.7,61.5*
COc1ccc(-c2nnc(SCc3csc(N)n3)n2C)cc1,0.9,12.8,0.9,12.4,-3.7,7.7
O=C(c1ccc(=O)n(Cc2ccccc2)n1)N1CCN(C/C=C/c2ccccc2)CC1,0.1,3.7,0.3,91.7*,11.2,68.9*
O=C(NCc1cccs1)C1CCN(S(=O)(=O)c2cccs2)CC1,.,-0.8,.,.,-10.3,.
Cc1nc(CC(=O)c2ccc(O)cc2O)cs1,0.8,4.5,0.8,25.0,-6.8,22.9
COc1ccc(NC(=O)Cn2nc3n(c2=S)CCC3)cc1,0.9,0.5,0.9,7.2,19.7,7.6
CN(Cc1ccccc1)Cc1nc2c(c(=O)n(C)c(=O)n2C)n1Cc1ccc(Cl)cc1,0.5,1.1,0.8,50.3*,31.0*,22.2
N#CC1=C(Nc2ccccc2)SC=C(c2ccc(F)cc2)N=C1N1CCOCC1,0.9,3.2,1,10.9,2.7,-2.0
CCC(C)NS(=O)(=O)c1ccc(S(=O)(=O)Nc2cc3c(cc2C(C)=O)OCO3)cc1 (stereo unspecified),0.7,4.1,0.7,27.9,0.9,32.9
COc1cccc(NC(=O)N(Cc2cc3cc(C)cc(C)c3[nH]c2=O)CC2COCCO2)c1 (stereo unspecified),0.4,-0.3,0.7,56.7*,-5.7,28.8
O=C(c1ccccc1)N1CCC(O)(c2cccnc2)CC1,0.7,12.2,0.9,29.5,1.8,9.8
Cc1ccc(C)c(NS(=O)(=O)c2c(C)nn(C)c2C)c1,1,-0.3,0.8,-1.1,2.1,19.0
O=C(COC(=O)c1cccnc1Cl)c1ccccc1,1,.,0.7,-0.9,32.2*,27.0
COc1ccc(NS(=O)(=O)c2ccc(SC)cc2)cc1,0,7.2,0,96.1*,50.2*,100.0*
O=C(NCc1cccs1)C1CCN(c2ccc(S(=O)(=O)N3CCOCC3)cc2Cl)CC1,0.4,-3.0,0.5,58.5*,12.9,47.6
COC(=O)Nc1nnc(Cc2ccc(OC)cc2)s1,0.7,-0.5,0.6,28.0,8.9,42.6
Cn1ccnc1SCC(=O)Nc1ccc2ccccc2c1,0.8,6.1,0.1,19.0,11.3,93.2*
COc1ccc(C(=O)N2CCN(S(=O)(=O)c3ccccc3)CC2)c(OC)c1,0.7,-9.0,0.6,32.2,4.2,39.1
SMILES,CYP2C9 activ,PostGolgi yeast,CYP2C19 activ,CYP2C9 inhib,PostGolgi ctrl,CYP2C19 inhib
O=C(c1cccc(COCC(F)(F)C(F)F)c1)N1CCN(c2ccccc2)CC1,0.6,-13.9,0.5,36.0,5.1,45.5
Cc1cc(C(=O)CSc2nnc(-c3ccco3)o2)c(C)n1CC1COc2ccccc2O1 (stereo unspecified),0.2,5.8,0,78.0*,13.3,99.8*
Cc1nc(C)c(-c2csc(NCc3ccco3)n2)s1,2.7*,0.5,0.3,-169.4,1.3,69.0*
Cc1ccc(S(=O)(=O)N(CC(=O)N/N=C/c2cccc(C)c2)c2cccc3cccnc23)cc1,0.9,-4.7,1.1,10.7,1.8,-11.0
c1ccc2oc(-c3ccc(Nc4nc(N5CCCCC5)nc(N5CCOCC5)n4)cc3)nc2c1,0.8,15.9,1,18.5,26.3,3.8
CCN(CC)Cc1nc2c(c(=O)[nH]1)C1(CCCC1)Cc1ccccc1-2,0.1,-1.8,0.5,86.7*,15.2,47.4
